Rows were chosen to be rich in hits. Some 0.34% of all compounds tested hit in one or more screens of this group.
Epigenetic derep: derepresses silenced GFP reporter in murine cells; murine LDR cells, GFP reporter derepression, 30 h; Potency, µM (titrated, usually from 53.9 µM), usual class: activators; actives 0.2% (n = 280,000); AID 1865; further: nearly all actives have a fitted effect of over 60% in size
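Murine LDR cells carrying a silenced, genomically integrated CMV-driven GFP reporter were exposed to compound for 30 hours at 37 C. After PBS washes, GFP-positive cells (20–120 um objects) were counted by laser-scanning microplate cytometry.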
Vif-APOBEC3F blk: inhibitors of Vif-A3F interaction | HeLa A3F-eYFP + Vif (tagged APOBEC3F with the HIV-1 protein that degrades it), YFP fluorescence increase | Potency, µM (doses to about 46.1 µM) | actives 0.2% (n = 390,000) | AID 602313; further: nearly all actives have a fitted effect of over 65% in size
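HeLa cells stably expressing A3F-eYFP plus Vif, plated and incubated overnight at 37 deg C, then exposed to compounds overnight at 37 deg C. Blocked degradation read as raised yellow fluorescence (Ex 488/Em 500-530).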
Vif-A3G inh: Vif-A3G binding inhibition. Q9HC16. HeLa A3G-eYFP + Vif (tagged APOBEC3G with the HIV-1 protein that degrades it), YFP fluorescence, overnight. Potency, µM (doses to about 46.1 µM), actives largely listed as inhibitors. actives 0.076% (n = 410,000); further: nearly all actives have a fitted effect of over 60% in size
Target sequence (Q9HC16 whole entry, looked up): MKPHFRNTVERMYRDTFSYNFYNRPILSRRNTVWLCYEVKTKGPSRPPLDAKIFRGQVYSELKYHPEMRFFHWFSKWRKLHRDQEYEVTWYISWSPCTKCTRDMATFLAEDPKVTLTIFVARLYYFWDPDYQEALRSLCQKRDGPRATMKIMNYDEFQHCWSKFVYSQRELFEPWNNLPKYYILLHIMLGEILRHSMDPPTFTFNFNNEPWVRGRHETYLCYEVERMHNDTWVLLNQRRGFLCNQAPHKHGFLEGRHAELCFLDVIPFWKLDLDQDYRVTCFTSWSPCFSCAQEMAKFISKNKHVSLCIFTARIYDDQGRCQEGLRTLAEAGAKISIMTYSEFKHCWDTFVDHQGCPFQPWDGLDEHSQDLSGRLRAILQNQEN
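HeLa cells stably expressing Vif and C-terminally eYFP-tagged A3G, seeded overnight at 37 deg C, then exposed to compound by pintool overnight at 37 deg C. Rise in yellow fluorescence (Ex 488/Em 500-530, Acumen) marks blocked Vif-driven A3G degradation.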
Large screens that a line does not name were inactive. The call rests on the fitted dose curve; in most records, active means well fitted curve in the direction sought with a large enough effect; inconclusive means small, poorly fitted or top-dose-only effect, or another doubt; inactive means no such curve, though single readings can be large; an effect the other way counts as inactive or inconclusive.

COc1ccc2nc(SCC(=O)N3CC(=O)Nc4ccccc43)c(C#N)cc2c1	Epigenetic derep inconclusive, Vif-APOBEC3F blk 22µM, Vif-A3G inh 10µM
CCCCn1c(NC(=O)c2ccccc2)c(C#N)c2nc3ccccc3nc21	Vif-APOBEC3F blk inconclusive, Vif-A3G inh inconclusive
O=C(Nc1cc(C(F)(F)F)ccc1-n1cncn1)c1ccc([N+](=O)[O-])o1	Vif-APOBEC3F blk 13µM, Vif-A3G inh inconclusive (no result: Epigenetic derep)
CC(C)c1nc(SCC(=O)N2CC(=O)Nc3ccccc32)c2ccccc2n1	none
COc1ccc(C)cc1-n1nnc(C(=O)Nc2cccc(SC)c2)c1C	none
O=C(NCCc1ccccc1)c1ccc2c(c1)N(Cc1ccccc1)C(=O)c1ccccc1S2=O (stereo not given)	none
O=C(c1cc(-c2ccc(F)cc2)on1)N1CCCC1	Epigenetic derep 16µM
Cc1c(C(=O)OCC(O)=C(C#N)c2nc3ccccc3[nH]2)oc2ccc(Br)cc12	Vif-APOBEC3F blk inconclusive (no result: Epigenetic derep)
CCOc1ccc(-c2cc(NC(=O)Nc3ccccc3Cl)c(C(=O)OC)s2)cc1	none
Cc1cc(C)c2nc(SCC(=O)Nc3ccccc3N3CCOCC3)c(C#N)cc2c1	none (no result: Epigenetic derep)
COc1ccc2nc(SC)c(C#N)cc2c1	none
Cc1ccc(CCNC(=O)c2cnc3c(C)cccn3c2=O)cc1	none
CCN(Cc1ccccc1)C(=O)Cn1c(=O)n(-c2cccc(C)c2)c(=O)c2c1c1cc(C)ccc1n2C	none
O=C1[C@H](Cc2ccccc2)NC/C=C\C[C@@H](c2ccc(Cl)cc2)N1Cc1ccccc1	none (no result: Epigenetic derep, Vif-APOBEC3F blk)
CC(NC(=S)Nc1cccc(C(F)(F)F)c1)C(C)(C)C (stereo not given)	Vif-APOBEC3F blk 32µM
O=C(c1cc(-c2ccc(F)cc2)on1)N1CCCCCC1	none (no result: Epigenetic derep)
Cc1cc(C)c2nc(SCC(=O)N3CC(=O)Nc4ccccc43)c(C#N)cc2c1	Epigenetic derep 10µM, Vif-APOBEC3F blk inconclusive, Vif-A3G inh inconclusive
Cc1ccc(-c2noc(-c3ccccc3NC(=O)C3CC(=O)N(c4cccc(C)c4)C3)n2)cc1 (stereo not given)	Epigenetic derep 16µM
O=C(Cn1nc(C(F)(F)F)c2c1CCCC2)Nc1ccc(F)c(Cl)c1	none
CSc1nsc2nc(=O)c(/C=C3\C(C)=Nc4ccc(C)cc43)c(N)n12	Vif-APOBEC3F blk inconclusive, Vif-A3G inh inconclusive
Cc1cc(N2CCN(C)CC2)nc2ccc(NC(=O)Nc3ccccc3Cl)cc12	none
CCC(C)n1c(NC(=O)c2ccccc2)c(C#N)c2nc3ccccc3nc21 (stereo not given)	Epigenetic derep 20µM, Vif-APOBEC3F blk 32µM, Vif-A3G inh inconclusive
CCOC(=O)c1cc(-c2ccc(OC)cc2)n(CCC(=O)NCc2ccccc2OC)c1C	none
COc1cccc(NC(=O)Cn2nnc(-c3nc(-c4ccccc4)no3)c2N)c1	none
CC1=Nc2ccccc2/C1=C/c1nc(-c2ccc(C)s2)oc1O	none
Cc1cc(=O)n(CC(=O)NC(C)c2ccccc2)c2c1c(C)nn2C (stereo not given)	none
Cc1c(C(=O)OC/C(O)=C(\C#N)c2nc3ccccc3[nH]2)oc2ccccc12	Vif-APOBEC3F blk 22µM, Vif-A3G inh inconclusive
Cc1ccnc(N/C=C(\C#N)c2nc(-c3cccc(Br)c3)cs2)c1	Epigenetic derep 16µM, Vif-APOBEC3F blk inconclusive, Vif-A3G inh inconclusive
O=C(Nc1cc(C(F)(F)F)ccc1-n1cncn1)c1ccc(Br)cc1	none
COc1ccc2nc(SCC(C)=O)c(C#N)cc2c1	Epigenetic derep inconclusive, Vif-APOBEC3F blk 3.5µM, Vif-A3G inh inconclusive
O=[N+]([O-])c1cc2cccnc2c2ncccc12	Vif-APOBEC3F blk inconclusive
CCc1ccccc1N1CC(c2nc3ccccc3n2CCC2CCCCC2)CC1=O (stereo not given)	none
CN(C)NC(=S)Nc1cccc(C(F)(F)F)c1	none
CC1=Nc2ccccc2/C1=C/c1sc(=N)n(-c2nccs2)c1O	Epigenetic derep inconclusive, Vif-APOBEC3F blk inconclusive, Vif-A3G inh 13µM
O=C(CSc1n[nH]c(-c2ccccn2)n1)Nc1ccc(F)cc1	Vif-APOBEC3F blk inconclusive (no result: Epigenetic derep)
O=C(CSc1n[nH]c(-c2ccccn2)n1)Nc1ccc(Cl)cc1	Vif-APOBEC3F blk 7.9µM (no result: Epigenetic derep)
COc1cc(C(=O)N2CCN(c3ccc(Nc4ccccc4)nn3)CC2)cc(OC)c1OC	none
CC(=O)c1ccc(NC(=O)CCc2c(C)nn(-c3ccc4nncn4n3)c2C)cc1	none
O=[N+]([O-])c1cc(O)c2ncccc2c1	Epigenetic derep inconclusive, Vif-A3G inh 11µM
Cc1ccc(-c2noc(-c3ccccc3NC(=O)c3ccccc3)n2)cc1	none
CCOc1ccc(CCNC(=O)Cn2ncn3c(cc4ccccc43)c2=O)cc1OCC	none
Cc1ccnc(Nc2nc(-c3ccccc3)cs2)c1	none (no result: Epigenetic derep)
CC1=Nc2ccc(C)cc2/C1=C/c1c(N)n2oc(C)cc2nc1=O	Epigenetic derep inconclusive, Vif-APOBEC3F blk 11µM, Vif-A3G inh inconclusive
